This is an account of results in ChEMBL document CHEMBL3433997, “St. Jude Leishmania screening dataset” (2016).

For orientation: inhibition means the relative decrease from the control value, in per cent.

Holding throughout (format): functional
For test [1], the target named is Solute carrier family 2, facilitated glucose transporter member 1 (Homo sapiens) (UniProt P11166). The test can be described thus: ST_JUDE_LEISH: Cytotoxicity at 2uM final concentration against transgenic Leishmania Mexicana promastigotes LmGLUT1 that are glucose transport deficient and complemented with the human glucose transporter GLUT1. Activity is measured by DNA content using SYBR green in vitro.
Chain of Solute carrier family 2, facilitated glucose transporter member 1 (Homo sapiens) (P11166 whole entry): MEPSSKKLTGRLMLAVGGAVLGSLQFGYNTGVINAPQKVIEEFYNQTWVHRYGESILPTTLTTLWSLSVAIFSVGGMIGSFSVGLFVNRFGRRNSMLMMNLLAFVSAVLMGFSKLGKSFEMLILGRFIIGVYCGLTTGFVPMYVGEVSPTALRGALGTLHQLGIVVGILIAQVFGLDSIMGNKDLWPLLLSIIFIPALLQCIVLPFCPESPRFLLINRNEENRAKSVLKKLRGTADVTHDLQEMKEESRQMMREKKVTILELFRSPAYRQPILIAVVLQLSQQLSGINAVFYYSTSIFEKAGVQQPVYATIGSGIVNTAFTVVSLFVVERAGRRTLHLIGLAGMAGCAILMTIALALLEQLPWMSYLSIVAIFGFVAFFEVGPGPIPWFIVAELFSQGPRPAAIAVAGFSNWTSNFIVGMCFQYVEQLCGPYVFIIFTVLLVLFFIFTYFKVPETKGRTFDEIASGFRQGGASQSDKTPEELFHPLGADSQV

Test [2] concerns the target Hexose transporter 1 (Plasmodium falciparum) (UniProt O97467). Description: ST_JUDE_LEISH: Cytotoxicity at 2uM final concentration against transgenic Leishmania Mexicana promastigotes LmPfHT that are glucose transport deficient and complemented with the Plasmodium falciparum hexose transporter. Activity is measured by DNA content using SYBR green in vitro.
Test [3] concerns the target Glucose transporter (Leishmania mexicana) (UniProt O61059). The test can be described thus: ST_JUDE_LEISH: Cytotoxicity at 2uM final concentration against transgenic Leishmania Mexicana promastigotes LmGT2 that are glucose transport deficient and complemented with the L. Mexicana glucose transporter 2. Activity is measured by DNA content using SYBR green in vitro.

Take `O=C(Nc1ccc(OC2CCN(Cc3ccc(F)cc3)CC2)cc1)c1cccs1`: the inhibition in test [1] was -0.82%; in test [2], 0.37%; in test [3], -2.79%.
Regarding `COC(=O)c1c(C#N)c(OC)cc(O)c1CSC[C@@H](CN1CCCCC1)Nc1nc(-c2ccc([N+](=O)[O-])cc2)cs1`, the figures for the inhibition in test [1], in test [2] and in test [3] were -0.16%, -0.29% and 0.57%, respectively.
Regarding `CC1(C)N=C(N)N=C(N)N1c1ccc(Cl)c(Cl)c1`, the inhibition in test [1] is -1.25%; in test [2] it was 0.49%; in test [3], 3.04%.
On to `NC1=NC(c2ccccc2)(c2ccccc2)C(=O)N1Cc1ccc(-c2cccnc2)cc1`, for which the inhibition in test [1] amounted to 2.71%; in test [2] it was 1.53%; in test [3] it was 0.52%.
On the same counts, the results for `CN1C(C)(C)CC(NC(=O)c2ccc(-c3nc4cc(Cl)c(Cl)cc4[nH]3)cc2)CC1(C)C` are 2.52%, 2.2% and 2.38%.
For `O=C(N[C@@H](Cc1ccccc1)C(=O)NCCN1CCCCC1)c1ccc(O)c(-c2cccc(C(F)(F)F)c2)c1` the same measures were 2.63%, 1.38% and 2.46%.
Take `c1ccc2[nH]c(-c3ccc(-c4ccc(CNC5CC5)cc4)s3)nc2c1`: the inhibition was 0.93% in test [1], 0.48% in test [2] and -2.14% in test [3].
As to `CCCCCN1CCCC(NS(=O)(=O)c2cccc(C(=O)Nc3cccc(C(F)(F)F)c3)c2)C1` (stereo not drawn), the figures for the inhibition in test [1], in test [2] and in test [3] were -0.69%, -0.64% and -2.02%, respectively.
For `Cc1cc(C2CCN(CCCCNC(=O)c3ccc(NC(=O)c4ccc(Cl)cc4)cc3)CC2)c(C)cc1OCc1ccccn1`, the values for the inhibition in test [1], in test [2] and in test [3] were 2.54%, 2.64% and 0.11%, respectively.
Regarding `CC1CN(c2cc(=O)n(Cc3ccc(NC(=O)Nc4ccc(-c5ccccc5)cc4)cc3)cn2)CC(C)N1` (stereo not drawn), the inhibition in test [1] was 1.33%; in test [2], 1.47%; in test [3], -0.75%.
On the same counts, the results for `CC(C)c1ccc(CN2CCCCC(NC(=O)c3cc(-c4cccc(F)c4)cs3)C2)cc1` (stereo not drawn) are -2.71%, 3% and 0.54%.
